Measured values from PubChem BioAssay AID1347076 (National Center for Advancing Translational Sciences (NCATS), 2019).
The whole screen tested about 400,000 compounds, of which about 13,000 (3.2%) were called active. Another 18% or so got no clear call; they are omitted. This excerpt belongs to a sample that is enriched for actives. A number with no mark means an inactive call. Calls follow the shape of the dose curve; as a rule, active = well fitted cell-killing curve with a large enough effect; inconclusive = small, poorly fitted or top-dose-only effect, or effect the other way; inactive = flat fitted curve, though single readings scatter.

Experiment: qHTS assay for MDR1-selective chemotherapeutics: Primary screen using the drug-selected MDR subline cells KB-V1; also: nearly all actives have a fitted effect of over 60% in size
Details: KB-V1 MDR cells viability, CellTiter-Glo, 72 h; series mostly up to 46.1 µM; activity change, negative = cytotoxicity: at the top concentration
In short: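 Cytotoxicity via CellTiter-Glo luminescence after 72 h compound exposure at 37 degrees C. Cells: drug-selected KB-V1 line, DMEM phenol-red free plus 10% FBS. Compounds tested at multiple concentrations; normalized data fitted to concentration-effect curves.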
% is scaled to controls: 0 for no effect and ±100 for the full control effect; potency is read from the fitted curve at half-maximal effect.

| Structure (SMILES) | activity change, negative = cytotoxicity | Potency |
| --- | --- | --- |
| COCCNc1nc(N)c([N+](=O)[O-])c(NCCO)n1 | 3.27% |  |
| N#CNC1=NCN(CCc2ccccc2)CN1 | 4.58% |  |
| COc1cc2nnn(-c3ccncc3)c2cc1OC | -1.5% |  |
| CCOC(=O)C1CCN(C(=O)c2ccc3c(=O)n4nc(Nc5ccccc5CC)sc4nc3c2)CC1 | -15.5% |  |
| O=C(COC(=O)CCc1ccc(S(=O)(=O)N2CCOCC2)cc1)Nc1cccc(Cl)c1 | 4.26% |  |
| C/C(=N\N)c1c(-c2ccccc2)c2cc(Br)ccc2[nH]c1=O | 10.2% |  |
| Cc1ccc(C(=O)c2c(NC(=O)c3ccccc3)sc(C)c2C)cc1 |  | 9.2 µM (active) |
| Cc1ccc(CC(=O)Nc2ccc(S(=O)(=O)N3CCOCC3)cc2)cc1C | -19.5% |  |
| CCOc1ccccc1N(CC)C(=O)Nc1cn(C)c(=O)c2ccccc12 | 2.28% |  |
| Cc1[nH]c2ccccc2c1C(=O)C(=O)NCc1nnnn1-c1cccc(F)c1 | 12.9% |  |
| Fc1ccc(N2CCN(Cc3cnc(Oc4ccc(Br)cc4)s3)CC2)cc1 | 0% |  |
| O=c1c2ccccc2nc2n1C(CSc1ccc(F)cc1)CN2 (stereo not drawn) | -3.49% |  |
| O=C(O)C1CCCN1c1nc(Cl)ccc1[N+](=O)[O-] (stereo not drawn) | 21.7% |  |
| O=C(CN1c2ccccc2S(=O)(=O)c2ccccc21)Nc1cccc(C(F)(F)F)c1 | -7.05% |  |
| COc1cc(C=NC2CCCCC2)ccc1O | 5.52% |  |
| COC(=O)CSc1nc2ccccc2c(=O)n1Cc1ccccc1 | 10.7% |  |
| CC(C)(C)c1ccc(C(=O)Nc2ccc3c(c2)CCCN3C(=O)c2cccs2)cc1 |  | 20.6 µM (active) |
| O=C(COc1ccccc1C(=O)Nc1ccccc1)Nc1cccc(F)c1 | 18.7% |  |
| O=C(O)C1CCCCC1C(=O)Nc1ccc(Cl)cc1 (stereo not drawn) | 15% |  |
| CCCNC(=O)c1cc(C2CCCCN2S(=O)(=O)c2cn(C)cn2)on1 (stereo not drawn) | 4% |  |
| CC1=NN(C(=O)c2ccc(Br)cc2)C(O)(c2ccccc2)C1 (stereo not drawn) | 9.29% |  |

| Structure (SMILES) | activity change, negative = cytotoxicity | Potency |
| --- | --- | --- |
| Cc1nnc(-c2ccc(Oc3ccc(C)c(C)c3)c([N+](=O)[O-])c2)o1 |  | 14.6 µM (active) |
| CN1CCN(c2ccncc2S(=O)(=O)N2CCCC2)CC1 | 2.89% |  |
| O=C(NNC(=O)c1ccc(Cl)nc1)c1ccc(Br)cc1 | 12.1% |  |
| CN(C)CCNC(=O)c1cccc(-c2cnc3c(NC=O)cc(-c4cccc(C(F)(F)F)c4)cn23)c1 |  | 14.6 µM (active) |
| Cc1cc2nc(-c3ccc(NC(=O)c4cc5ccccc5o4)cc3)oc2cc1C | 19% |  |
| CCCN(CC1COc2ccccc2O1)C(=S)Nc1ccc(C)cc1 (stereo not drawn) | 0.384% |  |
| Cc1cc(OCCCN2CCN(Cc3ccccc3)CC2)ccc1[N+](=O)[O-] | -9.82% |  |
| Cn1c(=O)c2c(nc(NCCc3ccccc3)n2Cc2ccccc2)n(C)c1=O |  | 6.51 µM (active) |
| CCNS(=O)(=O)c1ccc(CCC(=O)N2CCN(c3ccc(OC)cc3)CC2)cc1 | -7.91% |  |
| Cc1ccc(CNC(=O)CCNS(=O)(=O)c2ccc3c(c2)oc(=O)n3C)cc1 | 0.743% |  |
| Cc1ccc(C)c2sc(NC(=O)c3ccc(S(=O)(=O)N4CCCC4)cc3)nc12 | 8.13% |  |
| CCOC(=O)C1CCCN(C(=O)c2cccc3ccccc23)CC1 (stereo not drawn) | 2.97% |  |
| Cc1nc2ccc(S(=O)(=O)N(CC(=O)Nc3ccc(F)cc3)Cc3ccccc3)cc2s1 | 6.91% |  |
| COc1ccc(CCNC(=S)N2CCN(S(=O)(=O)c3ccc(Cl)cc3)CC2)cc1 | 4.6% |  |
| Cc1ccc(S(=O)(=O)N2CCN(c3ccccc3)CC2)cc1C | -13.5% |  |
| O=c1[nH]c(CCl)nc2cc(-c3ccc(Cl)cc3)sc12 |  | 16.4 µM (active) |
| Cn1c(=O)c2c(nc(Oc3ccc(C#N)cc3)n2Cc2ccc(Cl)cc2Cl)n(C)c1=O | 4.58% |  |
| Cc1ccc(-c2nc3c(C)cc(Br)cn3c2Cc2ccccc2)cc1 | -18.7% |  |
| CCC(C)C(CO)NC(=O)/C=C/[C@H]1O[C@@H](n2cnc3c(NC(=O)c4ccccc4)ncnc32)[C@H](O)[C@@H]1O (stereo partly drawn) | 0% |  |
| Cc1ccc(N(Cc2ccc(C(=O)Nc3ccccc3C(=O)NCc3ccco3)cc2)S(C)(=O)=O)cc1C |  | 2.06 µM (active) |
| C[C@H]1Cn2cnc(C(=O)N[C@H](C)c3ccccc3)c2C(=O)N1 | -24.1% |  |

| Structure (SMILES) | activity change, negative = cytotoxicity | Potency |
| --- | --- | --- |
| COc1cccc(NC(=O)C2CCN(c3cc(C)nc4c(-c5ccc(Cl)cc5)c(C)nn34)CC2)c1 | -8.13% |  |
| Cc1ccc(NC(=O)Nc2nnc(-c3ccncc3)s2)cc1 | -5.82% |  |
| CCc1ccccc1NC(=O)c1ccc2nc(CCc3ccccc3)oc2c1 | 11% |  |
| CCCSc1nc(NCc2ccco2)c2c3c(sc2n1)COC(C)(CC)C3 (stereo not drawn) |  | 16.4 µM (active) |
| CCOC(=O)[C@]12CCC=C1N(Cc1cccc3ccccc13)C(=O)[C@H](CC(=O)NCc1cccc(C(F)(F)F)c1)C2 |  | 20.6 µM (active) |
| Cc1cc(=O)oc2cc(OCC(=O)Nc3nnc(C4CC4)s3)ccc12 | 10.4% |  |
| Cc1cc2nc(C)n(CCCNC(=O)Nc3ccccc3)c2cc1C |  | 23.1 µM (active) |
| Cc1cc(C)n2ncc(C(=O)N3CCCC3)c2n1 | -7.32% |  |
| CCOC(=O)C1=C(c2ccccc2)Nc2ncnn2C1c1ccc(Cl)cc1 (stereo not drawn) | -0.799% |  |
| C=CCNC(=O)CSc1nc2scc(-c3ccco3)c2c(=O)n1CC=C | -16.8% |  |
| CS(=O)(=O)Nc1ccc(C(=O)N2CCCC2)cc1 | -3.08% |  |
| COc1ccc(C2NC(=O)N(C)C3=C2C(=O)N(c2ccc(C(=O)O)cc2)C3)cc1 (stereo not drawn) | 5.43% |  |
| CCN(C(=O)CSc1nnc(-c2ccncc2)o1)c1ccccc1 | 2.6% |  |
| CCC1(C)CC(=O)c2c(ccc3oc(C(=O)Nc4ccc(C(C)=O)cc4)c(C)c23)O1 (stereo not drawn) | -20.1% |  |
| O=C1c2ccccc2C(=O)N1CCC#Cc1ccc2cc(C3(O)CCCCC3)oc(=O)c2c1 | 4.63% |  |
| O=C(NNC(=O)C1CCN(c2ncccn2)CC1)c1ccccc1 | 1.32% |  |
| CCC1NC(=O)c2cccnc2-n2c1nc1ccc(C)cc1c2=O (stereo not drawn) | -15.4% |  |
| Cc1cccc2cc(CN(Cc3cccs3)C(=S)NCc3ccco3)c(=O)[nH]c12 |  | 3.66 µM (active) |
| OC(c1ccc(F)cc1)c1ncc(-c2cccc(C(F)(F)F)c2)[nH]1 (stereo not drawn) | 6.78% |  |
| COc1ccc(C=C2CCC3C(CCCC34OCCO4)C2=O)cc1 (stereo not drawn) | -14.5% |  |
| Fc1ccc2[nH]c3c(N4CCN(Cc5ccc6c(c5)OCO6)CC4)ncnc3c2c1 |  | 9.2 µM (active) |
